# Tb PYK inh: qHTS of Trypanosoma Brucei Inhibitors | TbPYK enzyme, Kinase-Glo Plus ATP luminescence, 45 min | Potency, µM (top dose mostly 76.8 µM), without a hit: at the highest dose activity, negative = inhibition, most hits filed as inhibitors | 410,000 tested, 0.12% active | AID 624173, 2012; further: potency means the concentration at half of the fitted maximal effect; nearly all actives have a fitted effect of over 50% in size
#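 Activity of T. brucei pyruvate kinase was followed by Kinase-Glo Plus luminescence after the enzyme reacted 45 min at room temperature with 130 uM ADP (final) and substrate. Test compounds were added before ADP at multiple concentrations.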
# Vaccinia Venus: qHTS for Stage-Specific Inhibitors of Vaccinia Orthopoxvirus: Venus Reporter Primary qHTS. AID 720580, 2013. 330,000 tested, 0.46% active. Vaccinia virus Venus reporter expression, fluorescence. Potency, µM (highest dose often 36.5 µM), inactives show at the highest dose activity change, negative = inhibition, usual class: inhibitors; calls by dose curve; tested in A549 cells; further: potency means the concentration at half of the fitted maximal effect; nearly all actives have a fitted effect of over 30% in size
# LmPK inhibitor: qHTS Assay for Inhibitors of Leishmania Mexicana Pyruvate Kinase (LmPK); purified LmPK, Kinase-Glo ATP luminescence, 1 h; 290,000 tested, 0.37% active; Potency, µM (top dose mostly 57.5 µM), without a hit: at the highest dose activity change, negative = inhibition, most hits filed as inhibitors; Q27686; AID 1721, 2009; further: potency means the concentration at half of the fitted maximal effect
# Target sequence (Q27686 whole entry, looked up): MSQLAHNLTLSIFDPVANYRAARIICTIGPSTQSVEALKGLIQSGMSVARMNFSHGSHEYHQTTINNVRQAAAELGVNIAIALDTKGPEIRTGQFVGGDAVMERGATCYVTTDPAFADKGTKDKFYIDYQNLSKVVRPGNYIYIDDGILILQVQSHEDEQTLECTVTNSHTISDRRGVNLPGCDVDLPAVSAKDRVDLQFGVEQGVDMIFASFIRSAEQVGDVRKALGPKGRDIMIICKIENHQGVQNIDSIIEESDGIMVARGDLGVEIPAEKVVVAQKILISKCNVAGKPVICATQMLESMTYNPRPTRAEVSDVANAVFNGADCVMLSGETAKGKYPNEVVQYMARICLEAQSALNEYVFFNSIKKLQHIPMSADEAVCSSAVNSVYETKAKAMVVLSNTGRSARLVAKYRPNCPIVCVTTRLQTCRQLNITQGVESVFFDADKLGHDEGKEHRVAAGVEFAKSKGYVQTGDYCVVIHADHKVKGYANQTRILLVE
#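 ATP generated from ADP (0.1 mM) and PEP (0.5 mM) by 0.1 nM LmPK over 1 h at room temperature (pH 7.2 imidazole buffer) was detected by coupled luciferase luminescence. Values were normalized to uninhibited and no-enzyme wells.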
# HCMV antiviral: qHTS Assay for inhibitors of the human cytomegalovirus (HCMV) | HFF cells, HCMV-luciferase reporter, 72 h; stronger effect = lower value | activity change, negative = inhibition, % at 57.5 µM | 410,000 tested, 4.5% active | AID 1259415, 2018; in the data active means activity change below about -60%; inconclusive means no clear call, values can overlap the other calls; inactive means above about -39%
#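 Two compound doses tested in HFFs infected with HCMV-luciferase, MOI 1 PFU/cell, 72 h at 37C. Lysate luminescence read with OneGlo; data normalized against buffer-only and 10uM Salinomycin inhibitor controls.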
# Vaccinia mCherry: qHTS for Stage-Specific Inhibitors of Vaccinia Orthopoxvirus: mCherry Reporter Primary qHTS | AID 720579, 2013 | Potency, µM (highest dose often 36.5 µM), for the others: top-dose activity change, negative = inhibition, most hits filed as inhibitors | 310,000 tested, 0.63% active | Vaccinia virus mCherry reporter infection, fluorescence; calls by dose curve; tested in A549 cells; further: potency means the concentration at half of the fitted maximal effect; nearly all actives have a fitted effect of over 35% in size
# * hit, by the source's call; i = inactive; ? = inconclusive; . = no result given; [ ] = another dose, or the depositor's remark. In the library only some 5% were active in any assay of this set; here they are far more common. Unless noted, the call rests on the fitted dose curve; in most records, active means well fitted curve in the direction sought with a large enough effect; inconclusive means small, poorly fitted or top-dose-only effect, or another doubt; inactive means no such curve, though single readings can be large; an effect the other way counts as inactive or inconclusive. On the % scale 0 is the no-effect control and ±100 the full control effect.
SMILES,Tb PYK inh,Vaccinia Venus,LmPK inhibitor,HCMV antiviral,Vaccinia mCherry
CNc1oc(-c2cccs2)nc1S(=O)(=O)c1ccccc1,4%,-11%,1%,-9,-14%
CCN1/C(=C/c2ccc3ccccc3[n+]2CCCS(=O)(=O)[O-])C=Cc2cc(C)ccc21,?,128%,-8%,-34,62%
COc1cc(NC(=O)c2ccccn2)cc(OC)c1OC,-19%,.,-2%,-33,.
COc1ccc(NC(=O)c2oc3ccc(S(=O)(=O)N(C)C4CCCCC4)cc3c2C)cc1,6%,?,.,-72*,?
Cc1cc(CC(C)CC(C)(C)C)n(O)c(=O)c1 (stereo not given),0%,?,.,.,1µM*
CC(C)(C)n1cnc2cc(NCc3ccc(Br)cc3)ccc21,-12%,-18%,1%,130,-17%
CC(C)NCC(O)Cn1c2c(c3ccccc31)CCc1c-2cnn1-c1ccccc1 (stereo not given),-7%,11µM*,1%,-103*,.
CCN(CC)CCC(=O)Nc1cccc2c1C(=O)c1ccccc1C2=O,0%,?,-1%,-99*,?
Cc1cc(C(=O)Nc2cccc(C)c2C)n(-c2ccccc2)n1,4%,-20%,-10%,-88*,-25%
Cc1noc(N)c1C(=O)Nc1ccccc1F,-4%,7.9µM*,-3%,34,i[1.46 µM]
COCCn1c(=O)[nH]c2cc(C(=O)N3CCN(Cc4ccc5c(c4)OCO5)CC3)ccc2c1=O,1%,-4%,.,?,?
CC(=O)Nc1ccc(S(=O)(=O)N(CCO)Cc2ccccc2)cc1,3%,.,0%,52,.
Cc1cc(N/N=C/c2ccccc2[N+](=O)[O-])nc(-n2nc(C)cc2C)n1,1%,?,-10%,-99*,10µM*
CCOc1ccc(NC(=O)NC(C)c2c(-n3cccc3)sc3c2CCN(CC)C3)cc1 (stereo not given),0%,-11%,.,-79*,-7%
O=C(Nc1c2c(nn1-c1ccc(Cl)cc1)CS(=O)(=O)C2)c1ccc(Br)cc1,-5%,-21%,.,-76*,i
Cn1c(=O)c2cc(NC(=O)NCc3ccc(F)cc3)ccc2n1C/C=C/c1ccccc1,4%,-23%,.,-63*,?
CCC(C)NC(=O)CSc1nc2c(sc(=S)n2Cc2ccco2)c(=O)n1-c1ccccc1 (stereo not given),0%,.,5%,?,.
COC(=O)CNC(=O)c1cc(OC)cc(OC)c1,7%,-3%,1%,-12,-17%
COc1ccc2[nH]c(C)c(CCNC(=S)Nc3ccccc3C)c2c1,-2%,?,5%,-38,?
CCOC(=O)C(CC)(CC)C(=O)/C=C/c1ccc(Br)cc1,-12%,?,-7%,-106*,?
Cc1occc1-c1nnc(SCC(=O)Nc2nc(C(C)(C)C)cs2)o1,6%,?,-1%,-69*,?
CCOc1ccc(NC(=O)CSc2nnc(Cn3cnc([N+](=O)[O-])n3)n2CC)cc1,-3%,-3%,0%,-67*,i
Cc1ccc(CN2C3CCCC2CC(NC(=O)c2ccc(F)cc2)C3)cc1 (stereo not given),-2%,-28%,-1%,8,-10%
COc1ccc(-c2nc3ccccn3c2CN2CCN(c3ccccc3F)CC2)cc1,-2%,-22%,1%,-61*,-26%
COc1ccc(C(=O)NC(c2ccccc2Cl)c2cc(Cl)c3cccnc3c2O)cc1 (stereo not given),0%,-12%[7.34 µM],.,-98*,-15%[7.34 µM]
CCC(C)NS(=O)(=O)c1ccc(S(=O)(=O)N(CCc2ccc(OC)c(OC)c2)Cc2cccs2)cc1 (stereo not given),-3%,-27%,2%,-64*,?
Nc1ccc(-c2nc3ccc(N)cc3s2)cc1,-9%,-9%,14µM*,-2,-12%
